Sampled rows, rich in hits. Any-hit rate of the full collection: about 3.5%.
MITF inh = MITF inhibitors, primary screen, biochemical, AlphaScreen, human. inhibition, % at 2.6 µM. AlphaScreen MITF homodimerization, bead proximity signal. hit rate 0.91% among 650,000; in the data active = inhibition above about 50%;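 also: 0% = vehicle wells with protein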
Target sequence (O75030 whole entry, looked up): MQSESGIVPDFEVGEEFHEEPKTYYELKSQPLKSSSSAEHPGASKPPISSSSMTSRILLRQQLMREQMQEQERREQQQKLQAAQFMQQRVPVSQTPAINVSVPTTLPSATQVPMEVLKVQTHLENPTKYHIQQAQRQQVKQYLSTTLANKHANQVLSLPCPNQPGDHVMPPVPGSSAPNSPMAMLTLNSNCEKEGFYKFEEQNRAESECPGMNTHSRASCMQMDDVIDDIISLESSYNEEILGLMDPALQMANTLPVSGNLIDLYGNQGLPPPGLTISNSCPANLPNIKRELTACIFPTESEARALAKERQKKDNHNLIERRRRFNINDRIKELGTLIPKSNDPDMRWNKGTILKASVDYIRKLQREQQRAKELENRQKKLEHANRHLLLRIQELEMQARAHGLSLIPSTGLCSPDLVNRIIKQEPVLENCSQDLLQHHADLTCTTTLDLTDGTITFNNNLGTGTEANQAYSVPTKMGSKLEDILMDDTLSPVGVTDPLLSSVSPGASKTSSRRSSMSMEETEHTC
FBW7 act = FBW7 E3 ligase activators, primary screen, biochemical, AlphaScreen, human; F-box/WD repeat-containing protein 7 (Homo sapiens), Q969H0; AlphaScreen FBW7–phospho-cyclin E peptide binding, activator screen; normalized activity (activation), % at 26.1 µM; hit rate 0.13% among 650,000; AID 1259310, 2017; in the data active = normalized activity above about 1.9%;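 also: purified mutant Fbw7 with reduced substrate affinity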
GPR151 activ = activators of human GPR151, primary screen, cell-based, PathHunter beta-arrestin, luminescence. G-protein coupled receptor 151 (Homo sapiens), Q8TDV0. PathHunter beta-arrestin GPR151 cells. activation, % at 11.2 µM. hit rate 1% among 650,000; in the data active = activation above about 4.9%;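 also: 0% = median of compound wells and 100% = cells with positive control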
TEAD-YAP inh = TEAD-YAP interaction inhibition, primary screen, TEAD-YAP interaction inhibitor project, luminescence, HEK-TIYL cells; inhibition, % at 9.12 µM; hit rate 1.4% among 640,000; TEAD-Gal4/YAP UAS-luciferase luminescence; in the data active = inhibition above about 32%;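 also: 0% = median of test compound wells and 100% = reference inhibitor wells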
MITF confirm = MITF inhibitors, retest of hits, confirmation, biochemical, AlphaScreen, triplicate; shares compounds with MITF inh; AlphaScreen MITF homodimerization, biotin/His-MITF beads; inhibition, % at 2.6 µM; hit rate 16% among 4,700; AID 1259372, 2018;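 active = inhibition above a cutoff derived from the DMSO control wells, cut at about 28% in these data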;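 also: 0% = MITF dimer wells with DMSO only; inhibitors lower the bead chemiluminescence by keeping MITF from dimerizing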
AlphaScreen intf2 = AlphaScreen optical interference compounds, counter-screen for MITF inhibitor project, biochemical, triplicate; shares compounds with MITF inh; LysRS AlphaScreen counterscreen, signal interference; inhibition, % at 2.6 µM; hit rate 7.6% among 4,700; AID 1259376, 2018;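 active = inhibition above a cutoff derived from the DMSO control wells, cut at about 30% in these data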
Active calls of the source: *.

Results for CCN(CC)S(=O)(=O)c1ccc(C(=O)N2CCC3(CC2)CC(=O)c2ccccc2O3)cc1 ?
MITF inh: 4; FBW7 act: 0; GPR151 activ: 1; TEAD-YAP inh: 9

What do the screens show for `CC1CN(C2CCN(S(=O)(=O)c3ccc4ccccc4c3)CC2)CC(C)O1` (stereo not given)?
MITF inh: 52*; FBW7 act: 0; GPR151 activ: 0; TEAD-YAP inh: 0; MITF confirm: 3; AlphaScreen intf2: 7

Results for COc1cc(OC)c(OC)cc1CN(CCCN(C)C)CCCN(C)C ?
MITF inh: 54*; FBW7 act: 0; GPR151 activ: 1; TEAD-YAP inh: 2; MITF confirm: -10; AlphaScreen intf2: -3

How did COc1ccc(S(=O)(=O)N(CC(=O)Nc2ccc(C)cc2C)c2ccc(Cl)cc2)cc1 do in these assays?
MITF inh: 14; FBW7 act: 0; GPR151 activ: 0; TEAD-YAP inh: 7

What do the screens show for `CC(C(=O)Nc1ccc(C#N)cc1)N1CCN(S(=O)(=O)c2ccccc2F)CC1` (stereo not given)?
MITF inh: 85*; FBW7 act: 0; GPR151 activ: 0; TEAD-YAP inh: -1; MITF confirm: 11; AlphaScreen intf2: 5

How did O=C(NNC(=S)Nc1ccccc1C(F)(F)F)c1ccccn1 do in these assays?
MITF inh: 113*; FBW7 act: -1; GPR151 activ: -2; TEAD-YAP inh: -37; MITF confirm: 104*; AlphaScreen intf2: 100*

What do the screens show for `CCCCc1ccc(-c2nc(Nc3cc(Oc4ccc(F)cc4)cc([N+](=O)[O-])c3)c3ccccc3n2)cc1`?
MITF inh: 16; FBW7 act: 0; GPR151 activ: 1; TEAD-YAP inh: -11

How did O=C(CCc1ccccc1)NC(=S)Nc1ccc2c(c1)C(=O)OC2 do in these assays?
MITF inh: 80*; FBW7 act: 0; GPR151 activ: 0; TEAD-YAP inh: 5; MITF confirm: 7; AlphaScreen intf2: 11

What do the screens show for `CC(=O)N1CCC(N(CCCN2CCOCC2)C(=S)Nc2cc(C)ccc2C)CC1`?
MITF inh: 6; FBW7 act: 1; GPR151 activ: 0; TEAD-YAP inh: 6

Results for CSCCC(C(=O)O)N1C(=O)/C(=C/c2cccs2)SC1=S (stereo not given) ?
MITF inh: 5; FBW7 act: 0; GPR151 activ: -2; TEAD-YAP inh: 8

How did Cc1cc(C)nc(SCC(=O)Nc2cc(Cl)ccc2Cl)n1 do in these assays?
MITF inh: 7; FBW7 act: 0; GPR151 activ: 0; TEAD-YAP inh: 21

What do the screens show for `O=C(NNC(=S)NCC1CCCO1)c1ccccn1` (stereo not given)?
MITF inh: 118*; FBW7 act: -2; GPR151 activ: 1; TEAD-YAP inh: 23; MITF confirm: 116*; AlphaScreen intf2: 100*

What do the screens show for `CCC(NS(=O)(=O)c1ccc(OC)cc1)C(=O)NCc1cccnc1` (stereo not given)?
MITF inh: 4; FBW7 act: 0; GPR151 activ: 0; TEAD-YAP inh: 3

What do the screens show for `O=C(NNc1ncnc(NNC(=O)c2ccncc2)c1[N+](=O)[O-])c1ccncc1`?
MITF inh: 65*; FBW7 act: -1; GPR151 activ: -8; TEAD-YAP inh: 3; MITF confirm: 66*; AlphaScreen intf2: 100*

Results for Cc1nc(CN2CCN(S(C)(=O)=O)CC2)cs1 ?
MITF inh: -26; FBW7 act: 0; GPR151 activ: 0; TEAD-YAP inh: -17

Results for Cc1cccc(C)c1OCCOCCNCCN ?
MITF inh: 55*; FBW7 act: 0; GPR151 activ: 0; TEAD-YAP inh: -1; MITF confirm: -12; AlphaScreen intf2: 0

Results for COc1cc(/C=C2\C(=O)N(c3ccc(C(=O)OC(C)C)cc3)N=C2C)ccc1O ?
MITF inh: 2; FBW7 act: 0; GPR151 activ: -1; TEAD-YAP inh: -14

How did Cc1ccccc1CN1CCN(C(=O)c2cccnc2)CC1 do in these assays?
MITF inh: 61*; FBW7 act: 0; GPR151 activ: 1; TEAD-YAP inh: -7; MITF confirm: 18; AlphaScreen intf2: -1

What do the screens show for `CCOC(=O)N1CCN(c2ncc(-c3ccc(OC)cc3)cn2)CC1`?
MITF inh: 1; FBW7 act: 0; GPR151 activ: -1; TEAD-YAP inh: -1

What do the screens show for `CCC(C)NC(=O)CN(Cc1ccc(F)cc1)S(=O)(=O)c1ccc(Cl)cc1` (stereo not given)?
MITF inh: 70*; FBW7 act: 0; GPR151 activ: 0; TEAD-YAP inh: 0; MITF confirm: -13; AlphaScreen intf2: -6

Results for C/C(=N\Nc1ccc(C(F)(F)F)cn1)c1ccccn1 ?
MITF inh: 58*; FBW7 act: -1; GPR151 activ: 3; TEAD-YAP inh: 87*; MITF confirm: 11; AlphaScreen intf2: 35*

What do the screens show for `COc1ccccc1C(=O)NC(=S)NNC(=O)c1ccccc1C`?
MITF inh: 17; FBW7 act: 0; GPR151 activ: 0; TEAD-YAP inh: -8

How did CCCCC1CN(CC(=O)N2CCN(C(C)=O)CC2)Cc2ccccc2O1 (stereo not given) do in these assays?
MITF inh: 5; FBW7 act: 0; GPR151 activ: 2; TEAD-YAP inh: -23

How did CCOc1ccc(OCCOCCN2CCN(C)CC2)cc1 do in these assays?
MITF inh: 72*; FBW7 act: 0; GPR151 activ: -1; TEAD-YAP inh: 7; MITF confirm: 12; AlphaScreen intf2: -6

Results for CCc1ccc(N(CC(=O)N2CCC(C(N)=O)CC2)S(C)(=O)=O)cc1 ?
MITF inh: 7; FBW7 act: 0; GPR151 activ: 0; TEAD-YAP inh: 4

How did O=C(O)CSc1nnc(Cc2ccc3c(c2)OCO3)n1C1CCCCC1 do in these assays?
MITF inh: -12; FBW7 act: 0; GPR151 activ: 0; TEAD-YAP inh: -1

How did CCC(=O)c1ccc2cc(OC)ccc2c1 do in these assays?
MITF inh: 82*; FBW7 act: 0; GPR151 activ: 2; TEAD-YAP inh: -13; MITF confirm: 1; AlphaScreen intf2: 13

Results for O=C(CSc1ccc(F)cc1)N1CC(c2nc3ccccc3[nH]2)C1 ?
MITF inh: 60*; FBW7 act: 0; GPR151 activ: 0; TEAD-YAP inh: 5; MITF confirm: 6; AlphaScreen intf2: 14

Results for COc1cccc(C2C3=C(Nc4ncnn42)c2ccccc2OC3c2ccc(SC)cc2)c1 (stereo not given) ?
MITF inh: 19; FBW7 act: 0; GPR151 activ: -2; TEAD-YAP inh: -7

Results for COc1ccc(CCNC(C)CC(=O)Nc2ccccc2)cc1 (stereo not given) ?
MITF inh: 56*; FBW7 act: 0; GPR151 activ: 0; TEAD-YAP inh: 2; MITF confirm: 12; AlphaScreen intf2: 11

How did COc1cccc(N=c2c([N+](=O)[O-])nn(-c3ccc(Cl)cc3)n2O)c1 do in these assays?
MITF inh: 2; FBW7 act: 0; GPR151 activ: 0; TEAD-YAP inh: 10

Screening results as filed in PubChem.
